Values joined by “and” are separate entries in the source; they are usually repeats but may differ in a detail not shown here. Identical values can stand only once. Inconclusive results are not listed. Active and inactive are the calls of the source. The calls were made as follows: active = hit-call score of the fitted dose curve at least 0.9, where 1 is the maximum; inconclusive = response in the unintended direction; inactive = score below 0.9.

human Dopamine Transporter (DAT), SLC6A3 (gene 6531), sequence (Q01959 whole entry, looked up): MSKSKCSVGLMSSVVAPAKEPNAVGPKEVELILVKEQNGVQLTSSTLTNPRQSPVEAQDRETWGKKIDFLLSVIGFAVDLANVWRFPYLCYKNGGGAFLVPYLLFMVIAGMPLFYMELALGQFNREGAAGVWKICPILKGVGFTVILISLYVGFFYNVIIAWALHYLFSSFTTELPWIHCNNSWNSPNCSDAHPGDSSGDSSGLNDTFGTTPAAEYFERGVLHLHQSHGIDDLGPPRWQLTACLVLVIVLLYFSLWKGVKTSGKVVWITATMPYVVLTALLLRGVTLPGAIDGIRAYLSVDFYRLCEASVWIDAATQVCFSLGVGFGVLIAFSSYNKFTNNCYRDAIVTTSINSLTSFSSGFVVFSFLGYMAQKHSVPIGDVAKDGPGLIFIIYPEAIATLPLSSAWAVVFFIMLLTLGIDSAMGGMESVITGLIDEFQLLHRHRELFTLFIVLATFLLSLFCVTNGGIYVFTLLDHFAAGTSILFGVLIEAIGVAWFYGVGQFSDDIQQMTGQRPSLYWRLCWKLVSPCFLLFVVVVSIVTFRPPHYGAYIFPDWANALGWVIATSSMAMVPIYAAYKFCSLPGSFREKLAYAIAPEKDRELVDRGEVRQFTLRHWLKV

The target in this experiment is human Dopamine Transporter (DAT), SLC6A3 (gene 6531) (UniProt Q01959). Briefly: NVS_TR_hDAT: NovaScreen (NVS) Transporter Assay for human Dopamine Transporter (DAT) (AID 2283374).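 Also: activity means loss of bound radioligand signal relative to DMSO.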 As to the method:
NVS_TR_hDAT is a biochemical, single-readout assay that uses extracted gene-proteins in a cell-free assay. Measurements were taken 1 hour after chemical dosing in a 96-well plate.NVS_TR_hDAT is one of one assay component(s) measured or calculated from the NVS_TR_hDAT assay. It is designed to make measurements of radioligand binding, a form of binding reporter, as detected with scintillation counting signals by Filter-based radiodetection technology.Data from the assay component NVS_TR_hDAT was analyzed into 1 assay endpoint. This assay endpoint, NVS_TR_hDAT, was analyzed in the positive analysis fitting direction relative to DMSO as the negative control and baseline of activity. Using a type of binding reporter, loss-of-signal activity can be used to understand changes in the binding as they relate to the gene SLC6A3. Furthermore, this assay endpoint can be referred to as a primary readout, because the performed assay has only produced 1 assay endpoint. To generalize the intended target to other relatable targets, this assay endpoint is annotated to the transporter intended target family, where the subfamily is neurotransmitter transporter.
Binding assays used specific radioligands (tritiated, iodinated) with non-radioactive competitive displacement ligands in agonist or antagonist protocols (as indicated) and various reference compounds and inhibitors to titrate specific binding to receptors and transporters. Most enzyme assays (CYPs, kinases, phosphatases, proteases, HDACs) used recombinant protein and specific substrates (fluorescence mostly, some colorimetric and radioactive) and inhibitors, followed by a biochemical separation of substrate and product. All assays for the biochemical HTS were initially run in duplicate at a single concentration (10 uM for CYP450 assays and 25 uM for all others). […] Each assay was run with positive and negative controls, and concurrent controls on every plate. The follow-up (secondary) screen tested active chemical-pairs in concentration series, as well as a few additional assays not tested in the primary screen, some selected negative inactives, and several cases re-run in the concentration series for confirmatory purposes.
A word on the AC50: it is the concentration giving half of the maximal activity seen. For the compound `COP(=S)(OC)Oc1ccc(SC)c(C)c1`, the AC50 was 7.96 µM (active).
Still for that read-out and setting: then `Oc1ccc(Cl)cc1Cc1ccccc1`, with 3.69 µM (active) [middle of 8 runs]; and `CC[C@H](C)[C@H]1O[C@]2(C=C[C@@H]1C)C[C@@H]1C[C@@H](C/C=C(\C)[C@@H](O[C@H]3C[C@H](OC)[C@@H](O[C@H]4C[C@H](OC)[C@@H](O)[C@H](C)O4)[C@H](C)O3)[C@@H](C)/C=C/C=C3\CO[C@@H]4[C@H](O)C(C)=C[C@@H](C(=O)O1)[C@]34O)O2` (tested in a mixture with another compound), with 11.3 µM (active); and `ClC1C(Cl)C(Cl)C(Cl)C(Cl)C1Cl` (stereo not given), with 5.04 µM (active) and 18.5 µM (active) and 14.4 µM (active).
Turning to `CCC(C)Nc1c([N+](=O)[O-])cc(C(C)(C)C)cc1[N+](=O)[O-]` (stereo not given), the AC50 was 8.98 µM (active).
Take `CCCN(CCC)c1c([N+](=O)[O-])cc(C(F)(F)F)cc1[N+](=O)[O-]`: the AC50 is 25 µM (active).
Consider `Oc1cc(Cl)ccc1Oc1ccc(Cl)cc1Cl`, for which the AC50 was 21.3 µM (active) [middle of 4 runs].
The same measure, in the same setting: then `O=S1OCC2C(CO1)C1(Cl)C(Cl)=C(Cl)C2(Cl)C1(Cl)Cl` (stereo not given), with 10.9 µM (active); and `CC(C)OC(=O)Nc1cccc(Cl)c1`, with 16.3 µM (active).
The same measure, in the same setting: to `CC1(C)C(C=C(Cl)Cl)C1C(=O)OC(C#N)c1ccc(F)c(Oc2ccccc2)c1` (stereo not given) belongs 2.03 µM (active).
On the same count and under the same terms, to `CC(C)N(C(=O)COc1nnc(C(F)(F)F)s1)c1ccc(F)cc1` belongs 13.6 µM (active); to `CCN(CC)C(=O)SCc1ccc(Cl)cc1`, 7.71 µM (active).
For `CCC(C)(C)C(=O)OC1=C(c2ccc(Cl)cc2Cl)C(=O)OC12CCCCC2`, the result was inactive.
For the compound `CCCN(CCOc1c(Cl)cc(Cl)cc1Cl)C(=O)n1ccnc1`, the AC50 is 6.06 µM (active).
Still for that read-out and setting: to `COP(=S)(OC)Oc1ccc([N+](=O)[O-])cc1` belongs 25 µM (active).
